From PubChem
Only some compounds are listed: those with a hit (about 0.99% of all), similar ones and a draw of the others.
LANA-H2B inh: blocks KSHV LANA binding to histone H2A/H2B. 320,000 tested, 0.6% active. Q9QR71. cell-free LANA-H2A/H2B peptide, fluorescence polarization. inhibition, % (concentration not given with the values). AID 2629; in the data active = inhibition mostly above about 10%, no sharp cut-off; inactive = mostly below about 6.7%
LANA DNA inh: KSHV C-LANA DNA binding inhibition. MBP-C-LANA/FAM-LBS DNA binding, fluorescence polarization. inhibition, % at 9 µM. 340,000 tested, 0.078% active. AID 504423;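 active = highest replicate inhibition at or above 60% at 9 µM, even if other replicates fall short; inactive = all replicates below 60% inhibition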
Keap1-Nrf2 PPI: disrupts human Keap1 binding to Nrf2 peptide; Q14145; Keap1 Kelch-Nrf2 peptide fluorescence polarization, 1536-well; inhibition, % at 9.4 µM; 340,000 tested, 0.15% active; AID 504523; in the data active = inhibition above about 12%; inconclusive = no clear call, values can overlap the other calls; inactive = below about 7.3%;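 also: human Keap1 Kelch domain with fluorescein labeled Nrf2 9mer peptide probe; higher means more block of Keap1 binding to Nrf2 peptide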
Target sequence (Q14145 whole entry, looked up, the tested form may be a part): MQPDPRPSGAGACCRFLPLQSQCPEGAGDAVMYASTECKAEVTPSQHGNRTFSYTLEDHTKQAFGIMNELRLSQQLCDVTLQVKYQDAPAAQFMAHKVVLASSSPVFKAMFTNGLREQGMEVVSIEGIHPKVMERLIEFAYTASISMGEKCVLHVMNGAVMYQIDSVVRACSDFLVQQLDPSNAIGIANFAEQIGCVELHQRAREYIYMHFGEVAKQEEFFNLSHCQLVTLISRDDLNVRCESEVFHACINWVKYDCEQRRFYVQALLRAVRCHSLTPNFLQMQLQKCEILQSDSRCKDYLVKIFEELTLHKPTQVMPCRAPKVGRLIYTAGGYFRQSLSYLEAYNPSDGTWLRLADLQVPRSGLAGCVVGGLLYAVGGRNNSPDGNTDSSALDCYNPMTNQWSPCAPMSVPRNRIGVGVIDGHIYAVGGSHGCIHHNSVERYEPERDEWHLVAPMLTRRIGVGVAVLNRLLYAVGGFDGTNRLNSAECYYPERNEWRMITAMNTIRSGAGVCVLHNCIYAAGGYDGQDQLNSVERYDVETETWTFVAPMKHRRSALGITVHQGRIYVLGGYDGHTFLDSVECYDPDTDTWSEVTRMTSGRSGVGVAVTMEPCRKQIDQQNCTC
cardiac RTF act: increases calcium sensitivity of human cardiac regulated thin filaments. P19429+P45379. activation, % at 7.2 µM. IANBD-labeled TnC RTF fluorescence at EC20 calcium; 0% EC20 calcium, 100% full calcium. 340,000 tested, 0.24% active;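 active = activation above the mean over all tested compounds plus 3 SD, cut at about 30% in these data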;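 also: rise in fluorescence read as greater calcium sensitivity of cardiac thin filaments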
RTF Ca sens inh: cardiac RTF calcium desensitization | inhibition, % at 7.15 µM | 340,000 tested, 0.12% active | IANBD-labeled cardiac RTF, Ca2+ fluorescence | AID 493244 | P19429+P45379;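 active = inhibition above the mean inhibition of all tested compounds plus 3 SD, cut at about 17% in these data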;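 also: assay run at fixed EC70 calcium of 1.6 mM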
Of the large screens only hits and unclear results are named; the others gave an inactive call.

C=CCN1C(=O)c2cccc3c(Br)ccc(c23)C1=O	none
CC(=O)c1sc(NC(=O)CN2C(=O)NC3(CCCC3)C2=O)nc1-c1ccccc1	LANA-H2B inh 18
Cc1ccc(-n2nc3c(c2NC(=O)c2ccc(F)c(F)c2)CS(=O)(=O)C3)cc1	LANA-H2B inh 109.2
CN(C)c1ccc(/C=C/C(=O)c2ccc(O)cc2)cc1	cardiac RTF act 72 (no result: LANA-H2B inh)
O=C(COc1ccccc1)NC1CCCCCCC1	LANA-H2B inh 8.9
CCN(CC)c1ccc(C(=O)n2cnc3ccccc32)cc1	none
Cc1ccc2cc(CN(CCCO)S(=O)(=O)c3ccccc3F)c(=O)[nH]c2c1C	none
N/C(=N\N=C\c1ccc(O)c(O)c1)c1nonc1N	LANA-H2B inh 18
COc1cc2c(cc1OC)[C@@H](NC(=O)CCc1ccccc1)[C@H](OCc1ccccc1)C2	none (no result: LANA-H2B inh)
COc1ccc(C(=O)/C=C/c2ccccc2)c(OC)c1	none
Cc1ccc(Sc2ncccc2N)cc1	LANA-H2B inh 37 (no result: LANA DNA inh, Keap1-Nrf2 PPI, cardiac RTF act, RTF Ca sens inh)
CCN(CCN1CCCC1)C(=O)C1CCC(=O)N(CCCN2CCOCC2)C1 (stereo unspecified)	none
COc1cccc(NCc2nnc(SCC(=O)NC3CCS(=O)(=O)C3)n2C2CCCCC2)c1 (stereo unspecified)	none
Cc1cc(NC(=O)c2sc(Nc3ccc(F)cc3)nc2N)no1	none
O=C1/C(=C/c2cccc(F)c2)Oc2cc(O)ccc21	cardiac RTF act 49.1
O=C(c1cc(C2CC2)on1)N1CCCC(N2CCN(c3ccc(F)cc3)CC2)C1 (stereo unspecified)	LANA-H2B inh 13
O=C1/C(=C\c2cc([N+](=O)[O-])ccc2O)SC(=S)N1Cc1ccc(Cl)cc1	cardiac RTF act 134.7
CNc1c2cccc(C)c2nc2c(C(=O)NCCN(C)C)cccc12	LANA DNA inh 61 (no result: LANA-H2B inh)
CCOc1ccc(N(CC(=O)NCCc2ccc(C)cc2)S(=O)(=O)c2c(C)noc2C)cc1	none
CC(C)C[C@@H](CO)N1CCN(CCCc2ccccc2)CCC1=O	none
CN(c1ccccc1)S(=O)(=O)c1ccc(C(=O)NCC(c2ccco2)N2CCCCC2)cc1 (stereo unspecified)	LANA-H2B inh 39
O=[N+]([O-])c1cccc(CN2CCN(c3cccc4[nH]ccc34)CC2)c1	none
CCC(c1nnnn1C1CCCC1)N1CCC(C(N)=O)CC1 (stereo unspecified)	LANA-H2B inh 49.0 (no result: cardiac RTF act, RTF Ca sens inh)
CCOC(=O)N1CCN(C(=O)C(C)c2ccc([N+](=O)[O-])cc2)CC1 (stereo unspecified)	none
Cc1cc2n(c(=O)c1C#N)CCCN2c1cccc(Cl)c1	none
CC(=O)Nc1sc(/C(C#N)=C/c2ccc(Cl)c(Cl)c2)nc1-c1ccc(C)cc1	cardiac RTF act 76.4 (no result: LANA-H2B inh)
O=C(CNC(=O)OCc1ccccc1)NC1CCCCCC1	LANA-H2B inh 17.3
O=S(=O)(NCc1ccccc1)c1ccc(Cl)cc1	none
COc1cccc(C2=CC(c3ccc(OC)c(OC)c3OC)n3nnnc3N2)c1 (stereo unspecified)	none
COc1ccc(CC(=O)Nc2ccc(F)c(F)c2F)cc1S(=O)(=O)N1CCOCC1	LANA-H2B inh 140
COc1cnc(-c2ccccc2)c(-c2ccccc2)n1	none
O=C(COC(=O)C1CCN(c2ccc(C(F)(F)F)cn2)CC1)Nc1cc(F)ccc1F	none (no result: LANA DNA inh, Keap1-Nrf2 PPI)
COCCN1C(=O)N[C@@H](c2cccs2)C(C(C)=O)=C1C	none
COc1c2n(C)ccc3c-2n(c(=O)c1=O)c1ccccc31	none
Nc1c(C(=O)C2CC2)sc2nc(-c3cccs3)cc(C(F)(F)F)c12	cardiac RTF act 46
Cc1cc(C=C2C(=O)c3ccccc3C2=O)c(C)n1-c1ccc(C(=O)O)cc1	none
O=C(CCN1CCN(Cc2ccccc2)CC1)NNC(=O)Nc1cccc([N+](=O)[O-])c1	LANA-H2B inh 16
COC(=O)CC#N	LANA-H2B inh active
O=C1NC(=O)/C(=C\c2ccc(Cl)cc2Cl)N1	none (no result: LANA-H2B inh)
O=C(Nc1ccccc1Cl)C1CCCN(S(=O)(=O)c2ccc(F)cc2)C1 (stereo unspecified)	LANA-H2B inh 8.8
N=c1c(S(=O)(=O)c2ccccc2)cc2c(=O)n3ccccc3nc2n1Cc1cccnc1	none
Cc1ccc(NC(=O)c2noc3c2CCCCC3)cc1	LANA-H2B inh 8.5
CN(C)c1ccc(/C=C/C(=O)c2ccc3c(c2)OCO3)cc1	cardiac RTF act 92 (no result: LANA-H2B inh)
Cc1ccc(C)c(NC(=S)N/N=C2/CCCCc3ccccc32)c1	none
CC(=O)N1CCC(N2CCN(c3ccccc3F)CC2)CC1	LANA-H2B inh 17
CC(=O)c1cccc(NC(=O)CN(C)S(=O)(=O)c2ccccc2)c1	none
CCCCNC(=S)NNC(=O)c1ccc2c(c1)OCO2	none
CCOC(=O)C1Nc2ccccc2C2C(O)C(O)CC12 (stereo unspecified)	cardiac RTF act 80
CCN1CCN(c2c(/C=C3\SC(=S)N(Cc4ccco4)C3=O)c(C)c(C#N)c(=O)n2C)CC1	cardiac RTF act 62.4
COC(=O)c1ccc(CS(=O)(=O)c2ccc(F)cc2)o1	cardiac RTF act 32
O=C(Nc1ccc(N2CCCC2)cc1)C(Cl)c1ccccc1 (stereo unspecified)	LANA-H2B inh 28.2
C/C(CC(=O)NC1CCCCCC1)=N\NC(=O)c1cnccn1	none (no result: LANA-H2B inh)
Cc1ccc(C(=O)NCC(=O)Nc2ccncc2)cc1C	none
CCOC(=O)c1ccc(NC(=O)c2ccc3c(c2)C(=O)N(CC2CCCO2)C3=O)cc1 (stereo unspecified)	none
O=C(Nc1ccc2c(c1)OCCO2)C1CC(c2ccccc2Cl)=NO1 (stereo unspecified)	LANA-H2B inh 9.2
Cc1cccc(C(=O)NCC(=O)OCc2cc(=O)n3ccsc3n2)c1	none
Nc1nc(-c2ccccc2)c(-c2ccccc2)n1N	none
O=C1C=C(O)c2c(O)cc(O)c(O)c2C1=O	LANA DNA inh 117, Keap1-Nrf2 PPI 19, RTF Ca sens inh 31
S=C1SCN(Cc2ccccc2)CN1Cc1ccccc1	none (no result: LANA-H2B inh)
O=C1OC(c2ccccc2)=N/C1=C\C=C\c1ccccc1[N+](=O)[O-]	LANA-H2B inh 12
COc1ccc(/C=C(\NC(=O)c2ccccc2)C(=O)NCC2CCCO2)cc1 (stereo unspecified)	none
O=c1c(O)c(-c2cccs2)oc2ccc(Cl)cc12	cardiac RTF act 36
CC1(C)Cc2c(cnn2-c2ccc(F)cc2)C(NC(=O)Cn2cncn2)C1 (stereo unspecified)	LANA-H2B inh 51
COc1ccc(N2C(=O)CCC2(C#N)c2ccc(OC)cc2)cc1 (stereo unspecified)	none
